Here are results for 40 compounds from PubChem BioAssay.

SMILES strings stand for the structures. A number with no mark means an inactive call. The rule behind the calls is not given here.

Pantothenate synthetase (Mycobacterium tuberculosis (strain ATCC 25618 / H37Rv)), sequence (P9WIL5 whole entry, looked up): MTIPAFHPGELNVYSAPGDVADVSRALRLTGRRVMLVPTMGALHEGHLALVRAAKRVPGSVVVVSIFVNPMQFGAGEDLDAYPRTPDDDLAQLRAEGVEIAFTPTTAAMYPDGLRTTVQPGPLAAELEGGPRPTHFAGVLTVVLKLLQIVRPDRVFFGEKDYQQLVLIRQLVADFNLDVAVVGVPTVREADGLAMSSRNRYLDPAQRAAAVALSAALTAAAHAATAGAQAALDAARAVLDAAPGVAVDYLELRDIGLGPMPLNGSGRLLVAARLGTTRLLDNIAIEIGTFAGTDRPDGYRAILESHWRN

The assay addresses Pantothenate synthetase (Mycobacterium tuberculosis (strain ATCC 25618 / H37Rv)) (UniProt P9WIL5). As to the kind of experiment: Recombinant Mtb pantothenate synthetase (PanC) inhibitors, coupled enzyme, confirmatory (AID 375).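 Note: 0% = full reaction with vehicle and 100% = no enzyme background.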 The conditions noted are these: coupled enzyme assay; at 10 µM, hits give high values.
Turning to `CC1(C)CC(=O)c2cc(OCC(=O)NCCCN3CCN(c4ccccc4F)CC3)ccc2O1`, the inhibition was 0%.

On to `CC(C)Cn1c(CN2CCCCC2C)nc2c1c(=O)n(C)c(=O)n2C` (stereo not given), for which the inhibition is 0%.

With `COc1cccc(CNc2cccc3cccnc23)c1O`, the inhibition is 0%.

As to `Cc1cc(S(=O)(=O)N2CCN(c3ncccn3)CC2)ccc1-n1cnnn1`, the inhibition is 1%.

On to `CCN(CC)CC#CCOC(=O)C(O)(c1ccccc1)C1CCCCC1` (stereo not given), for which the inhibition is 1%.

For `NNC(=O)c1ccncc1`, the inhibition was 0%.

As to `CCCC(c1nnnn1Cc1ccc(OC)cc1)N1CCN(c2ccccc2OC)CC1` (stereo not given), the inhibition was 0%.

As for `CC(Oc1ccc(Cl)cc1Cl)c1nc(-c2ccc(NC(=O)c3cccnc3)cc2)no1` (stereo not given), the inhibition is 3%.

As to `CN1/C(=C\C(=O)C(F)F)C(C)(C)c2ccccc21`, the inhibition is 0%.

In the case of `COc1ccc(NC(=O)CSc2nnc(-c3ccccc3C)n2C)cc1`, the inhibition was 0%.

Take `COc1ccc(NC(=O)COc2ccccc2)c(OC)c1`: the inhibition was 0%.

Turning to `CC1(C)CC(=O)c2cnc(NC(=O)CSc3nc4ccccc4o3)nc2C1`, the inhibition was 0%.

On to `CCC(c1c(C)n(C)n(-c2ccccc2)c1=O)c1c(C)n(C)n(-c2ccccc2)c1=O`, for which the inhibition was 1%.

As for `CC(C)(C)NC(=O)Cn1c(=O)oc2ccc(Cl)cc21`, the inhibition was 0%.

Take `CN(c1ccccc1)S(=O)(=O)c1ccc(C(=O)OCC(=O)NCc2ccco2)cc1`: the inhibition was 5%.

Regarding `CCOC(=O)CCC(=O)Nc1ccc(S(=O)(=O)N2CCCC2)cc1`, the inhibition was 0%.

On to `COc1ccc2c(c1)C(C)=CC(C)(C)N2C(=O)C(C)N1C(=O)c2ccccc2C1=O` (stereo not given), for which the inhibition was 4%.

For `Cc1ccc(S(=O)(=O)NCCN2CCOCC2)cc1C`, the inhibition was 3%.

As for `Cc1cccc(-n2c(=O)cc(N3CCN(c4ccc(F)cc4)CC3)[nH]c2=O)c1`, the inhibition was 0%.

Consider `CC(=O)OC1c2ccccc2C(=O)N1Cc1ccccc1Cl` (stereo not given), for which the inhibition was 0%.

In the case of `COC(=O)c1ccc(C2C(C#N)=C(N)Oc3cc(C)n(C)c(=O)c32)cc1` (stereo not given), the inhibition was 0%.

In the case of `CC1(C)CC(=O)C2=C(C1)Nc1nc(SCCN3CCOCC3)[nH]c(=O)c1C2c1cccs1` (stereo not given), the inhibition was 2%.

On to `CCOC(=O)c1c(-c2ccc(C)o2)csc1NC(=O)CN1CCN(CC)CC1`, for which the inhibition was 0%.

Consider `O=S(=O)(NC1CCCC1)c1ccccc1Cl`, for which the inhibition is 0%.

Turning to `COc1ccccc1Nc1ccc(C(=O)NC2CCCCC2)cn1`, the inhibition was 0%.

Turning to `Cc1cc(C(F)(F)F)nn1Cc1ccc(C(=O)NCc2ccco2)o1`, the inhibition is 0%.

For the compound `COC(=O)CSc1nc(C)c(C(C)=O)cc1C#N`, the inhibition is 10%.

On to `N#Cc1c(-c2ccccc2)nc(N2CCCCCC2)[nH]c1=O`, for which the inhibition is 0%.

`CC1CN(CC(O)COc2ccc(C(C)C)cc2)CC(C)O1` (stereo not given): the inhibition was 0%.

As to `O=C(NCC(=O)N1CCC(N2CCCCC2)CC1)C1CCCCC1`, the inhibition was 3%.

On to `Cc1ccccc1OCC(O)CN` (stereo not given), for which the inhibition is 0%.

On to `Cn1nnc2c(sc3nc(N4CCOCC4)c4c(c32)CCCC4)c1=O`, for which the inhibition is 8%.

Regarding `CCOC(=O)N1CCC(NC(=O)CSCc2nc(-c3cccc(OC)c3)oc2C)CC1`, the inhibition was 0%.

Regarding `Cc1ccnc(NS(=O)(=O)c2ccc(NC(=O)Cc3cccs3)cc2)n1`, the inhibition is 3%.

As for `COc1ccc(CCNC(=O)C2CCN(Cc3nc(-c4cccc(Cl)c4)oc3C)CC2)cc1OC`, the inhibition is 0%.

In the case of `CCSc1oc(-c2ccco2)nc1S(=O)(=O)c1ccccc1`, the inhibition was 0%.

`O=C(COC(=O)c1cncc(Br)c1)NCCC1=CCCCC1`: the inhibition is 0%.

On to `Cc1ccc(C)n1-c1ccc(-n2cnnn2)cc1`, for which the inhibition was 2%.

As to `Cc1cccc(OCC(=O)N2CCC(N3CCCCCC3)CC2)c1`, the inhibition was 0%.

Take `Cc1cccc(-c2cc3nc4c(c(N5CCOCC5)n3n2)CCCC4)c1`: the inhibition is 0%.

A word on the inhibition: it is the change of the read-out against control, counted positive when it falls.
